Experimental data from publication PMC5700166.

The sequences below were run against T1, GST-Ap-NF-kB RHD (Exaiptasia pallida (Aiptasia), UniProt A0A913YAJ5 2-422) (assay: protein-binding microarray (PBM); PBM: ~300 nM protein, 6 mM HEPES pH 7.8, 80 mM KCl, 0.5 mM EDTA, 0.5 mM EGTA, 6% glycerol, 35 ng/ul poly-dIdC, 1% milk, 1 h, room temperature; Ap Aiptasia and Nv Nematostella (sea anemones) / Co Capsaspora / Aq Amphimedon (sponge) / Dm Drosophila / Hu human; RHD is the Rel homology domain; high values mean tight binding). Details: dsDNA, one strand shown.
T1 sequence: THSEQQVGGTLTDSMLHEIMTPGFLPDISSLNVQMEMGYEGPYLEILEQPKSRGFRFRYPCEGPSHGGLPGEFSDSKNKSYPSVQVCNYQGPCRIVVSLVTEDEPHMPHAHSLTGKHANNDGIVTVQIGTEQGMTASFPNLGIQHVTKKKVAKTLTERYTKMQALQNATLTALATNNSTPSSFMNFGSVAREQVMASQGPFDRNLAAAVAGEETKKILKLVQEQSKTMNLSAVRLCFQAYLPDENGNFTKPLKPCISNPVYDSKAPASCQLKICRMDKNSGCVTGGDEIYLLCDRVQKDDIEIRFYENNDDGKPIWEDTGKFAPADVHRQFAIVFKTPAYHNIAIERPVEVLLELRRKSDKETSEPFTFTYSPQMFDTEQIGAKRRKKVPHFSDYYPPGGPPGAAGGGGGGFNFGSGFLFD

| Sequence | binding signal |
| --- | --- |
| CCGATTAACATCACCCGGGAAAATGATGTTAATCGGGTCTTGATTCGCTTGACGCTGCTG | 2.61 z-score |
| CCGATTAACATCAGGAACACCCCTGATGTTAATCGGGTCTTGATTCGCTTGACGCTGCTG | 3.14 z-score |
| CCGATTAACATCAGGGGGGGTTATGATGTTAATCGGGTCTTGATTCGCTTGACGCTGCTG | 6.15 z-score |
| CCGATTAACATCAAAATTCCCAATGATGTTAATCGGGTCTTGATTCGCTTGACGCTGCTG | 3.1 z-score |
| CCGATTAACATCAATTTTTCCCATGATGTTAATCGGGTCTTGATTCGCTTGACGCTGCTG | 2.62 z-score |
| CCGATTAACATCAGGATATTCCCTGATGTTAATCGGGTCTTGATTCGCTTGACGCTGCTG | 4.67 z-score |
| CCGATTAACATCAGGGATCCCCATGATGTTAATCGGGTCTTGATTCGCTTGACGCTGCTG | 7.26 z-score |
| CCGATTAACATCAATGCACCCCCTGATGTTAATCGGGTCTTGATTCGCTTGACGCTGCTG | 4.19 z-score |
| CCGATTAACATCAAACAGGGAAATGATGTTAATCGGGTCTTGATTCGCTTGACGCTGCTG | 2.71 z-score |
| CCGATTAACATCAGGGTTTTTTATGATGTTAATCGGGTCTTGATTCGCTTGACGCTGCTG | 4.39 z-score |
| CCGATTAACATCAAATTCCCACTTGATGTTAATCGGGTCTTGATTCGCTTGACGCTGCTG | 2.15 z-score |
| CCGATTAACATCAGGGGTTTCACTGATGTTAATCGGGTCTTGATTCGCTTGACGCTGCTG | 3.56 z-score |
| CCGATTAACATCAGGGGAATGACTGATGTTAATCGGGTCTTGATTCGCTTGACGCTGCTG | 5.81 z-score |
| CCGATTAACATCAGGAATTCCCATGATGTTAATCGGGTCTTGATTCGCTTGACGCTGCTG | 6.4 z-score |
| CCGATTAACATCAGGGAAACCCATGATGTTAATCGGGTCTTGATTCGCTTGACGCTGCTG | 3.64 z-score |
| CCGATTAACATCACGGAAACCCCTGATGTTAATCGGGTCTTGATTCGCTTGACGCTGCTG | 5.32 z-score |
| CCGATTAACATCAAATCGGGAAATGATGTTAATCGGGTCTTGATTCGCTTGACGCTGCTG | 1.42 z-score |
| CCGATTAACATCAGGCACTCCCCTGATGTTAATCGGGTCTTGATTCGCTTGACGCTGCTG | 4.75 z-score |
| CCGATTAACATCACACCCCCCCCTGATGTTAATCGGGTCTTGATTCGCTTGACGCTGCTG | 4.42 z-score |
| CCGATTAACATCAGGGGCACCCCTGATGTTAATCGGGTCTTGATTCGCTTGACGCTGCTG | 5.17 z-score |

| Sequence | binding signal |
| --- | --- |
| CCGATTAACATCAGGGAGCTCCCTGATGTTAATCGGGTCTTGATTCGCTTGACGCTGCTG | 4.49 z-score |
| CCGATTAACATCAGAATCTCCCATGATGTTAATCGGGTCTTGATTCGCTTGACGCTGCTG | 1.74 z-score |
| CCGATTAACATCAATATACCCCCTGATGTTAATCGGGTCTTGATTCGCTTGACGCTGCTG | 6.61 z-score |
| CCGATTAACATCAAGGAATACCCTGATGTTAATCGGGTCTTGATTCGCTTGACGCTGCTG | 4.85 z-score |
| CCGATTAACATCAAATTCCCAGCTGATGTTAATCGGGTCTTGATTCGCTTGACGCTGCTG | 1.68 z-score |
| CCGATTAACATCAAAATTCCCGGTGATGTTAATCGGGTCTTGATTCGCTTGACGCTGCTG | 4.57 z-score |
| CCGATTAACATCACCCGATTCCCTGATGTTAATCGGGTCTTGATTCGCTTGACGCTGCTG | 2.55 z-score |
| CCGATTAACATCACCCCCCCCCGTGATGTTAATCGGGTCTTGATTCGCTTGACGCTGCTG | 7.33 z-score |
| CCGATTAACATCAAACAAACCCCTGATGTTAATCGGGTCTTGATTCGCTTGACGCTGCTG | 4.35 z-score |
| CCGATTAACATCAAGAATTCCCATGATGTTAATCGGGTCTTGATTCGCTTGACGCTGCTG | 4.1 z-score |
| CCGATTAACATCAGGGGGCATTATGATGTTAATCGGGTCTTGATTCGCTTGACGCTGCTG | 3.92 z-score |
| CCGATTAACATCAAAAATCCCTATGATGTTAATCGGGTCTTGATTCGCTTGACGCTGCTG | 5.18 z-score |
| CCGATTAACATCAGGGGAGTAAATGATGTTAATCGGGTCTTGATTCGCTTGACGCTGCTG | 3.1 z-score |
| CCGATTAACATCACGTTCCCCCCTGATGTTAATCGGGTCTTGATTCGCTTGACGCTGCTG | 6.32 z-score |
| CCGATTAACATCACTGTTTTCCCTGATGTTAATCGGGTCTTGATTCGCTTGACGCTGCTG | 2.63 z-score |
| CCGATTAACATCAGAGTCCCCCCTGATGTTAATCGGGTCTTGATTCGCTTGACGCTGCTG | 5.97 z-score |
| CCGATTAACATCAGTTCCCCCCATGATGTTAATCGGGTCTTGATTCGCTTGACGCTGCTG | 6.36 z-score |
| CCGATTAACATCAGGACTACCCCTGATGTTAATCGGGTCTTGATTCGCTTGACGCTGCTG | 3.7 z-score |
| CCGATTAACATCAAAGGTCCCCCTGATGTTAATCGGGTCTTGATTCGCTTGACGCTGCTG | 6.07 z-score |

What follows are sequences tested against T2, GST-Nv-NF-kB (Cys allele) (Nematostella vectensis, UniProt E5G601 2-411) in the same assay as above. Details: dsDNA, one strand shown.
T2 sequence: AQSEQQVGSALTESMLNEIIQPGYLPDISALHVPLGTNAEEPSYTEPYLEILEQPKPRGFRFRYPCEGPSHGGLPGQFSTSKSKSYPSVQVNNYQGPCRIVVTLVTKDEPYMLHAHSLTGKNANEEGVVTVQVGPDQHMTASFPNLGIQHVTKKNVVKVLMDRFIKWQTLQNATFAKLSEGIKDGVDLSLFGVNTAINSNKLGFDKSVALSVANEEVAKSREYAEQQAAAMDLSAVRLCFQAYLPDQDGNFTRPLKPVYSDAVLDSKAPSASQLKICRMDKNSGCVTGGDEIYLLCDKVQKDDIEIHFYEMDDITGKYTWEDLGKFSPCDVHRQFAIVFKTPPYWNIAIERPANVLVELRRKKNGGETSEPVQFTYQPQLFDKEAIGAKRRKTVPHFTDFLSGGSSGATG

| Sequence | binding signal |
| --- | --- |
| CCGATTAACATCACCCGGGAAAATGATGTTAATCGGGTCTTGATTCGCTTGACGCTGCTG | 3.28 z-score |
| CCGATTAACATCAGGAACACCCCTGATGTTAATCGGGTCTTGATTCGCTTGACGCTGCTG | 1.33 z-score |
| CCGATTAACATCAGGGGGGGTTATGATGTTAATCGGGTCTTGATTCGCTTGACGCTGCTG | 3.92 z-score |
| CCGATTAACATCAAAATTCCCAATGATGTTAATCGGGTCTTGATTCGCTTGACGCTGCTG | 4.95 z-score |
| CCGATTAACATCAATTTTTCCCATGATGTTAATCGGGTCTTGATTCGCTTGACGCTGCTG | 4.2 z-score |
| CCGATTAACATCAGGATATTCCCTGATGTTAATCGGGTCTTGATTCGCTTGACGCTGCTG | 5.16 z-score |
| CCGATTAACATCAGGGATCCCCATGATGTTAATCGGGTCTTGATTCGCTTGACGCTGCTG | 4.8 z-score |
| CCGATTAACATCAATGCACCCCCTGATGTTAATCGGGTCTTGATTCGCTTGACGCTGCTG | 2.93 z-score |
| CCGATTAACATCAAACAGGGAAATGATGTTAATCGGGTCTTGATTCGCTTGACGCTGCTG | 4.69 z-score |
| CCGATTAACATCAGGGTTTTTTATGATGTTAATCGGGTCTTGATTCGCTTGACGCTGCTG | 5.06 z-score |
| CCGATTAACATCAAATTCCCACTTGATGTTAATCGGGTCTTGATTCGCTTGACGCTGCTG | 4.13 z-score |
| CCGATTAACATCAGGGGTTTCACTGATGTTAATCGGGTCTTGATTCGCTTGACGCTGCTG | 3.24 z-score |
| CCGATTAACATCAGGGGAATGACTGATGTTAATCGGGTCTTGATTCGCTTGACGCTGCTG | 6.43 z-score |
| CCGATTAACATCAGGAATTCCCATGATGTTAATCGGGTCTTGATTCGCTTGACGCTGCTG | 5.88 z-score |
| CCGATTAACATCAGGGAAACCCATGATGTTAATCGGGTCTTGATTCGCTTGACGCTGCTG | 4.19 z-score |
| CCGATTAACATCACGGAAACCCCTGATGTTAATCGGGTCTTGATTCGCTTGACGCTGCTG | 4.37 z-score |
| CCGATTAACATCAAATCGGGAAATGATGTTAATCGGGTCTTGATTCGCTTGACGCTGCTG | 3.49 z-score |
| CCGATTAACATCAGGCACTCCCCTGATGTTAATCGGGTCTTGATTCGCTTGACGCTGCTG | 3.18 z-score |
| CCGATTAACATCACACCCCCCCCTGATGTTAATCGGGTCTTGATTCGCTTGACGCTGCTG | 3.24 z-score |
| CCGATTAACATCAGGGGCACCCCTGATGTTAATCGGGTCTTGATTCGCTTGACGCTGCTG | 3.94 z-score |

| Sequence | binding signal |
| --- | --- |
| CCGATTAACATCAGGGAGCTCCCTGATGTTAATCGGGTCTTGATTCGCTTGACGCTGCTG | 3.24 z-score |
| CCGATTAACATCAGAATCTCCCATGATGTTAATCGGGTCTTGATTCGCTTGACGCTGCTG | 2.74 z-score |
| CCGATTAACATCAATATACCCCCTGATGTTAATCGGGTCTTGATTCGCTTGACGCTGCTG | 4.24 z-score |
| CCGATTAACATCAAGGAATACCCTGATGTTAATCGGGTCTTGATTCGCTTGACGCTGCTG | 5.51 z-score |
| CCGATTAACATCAAATTCCCAGCTGATGTTAATCGGGTCTTGATTCGCTTGACGCTGCTG | 3.6 z-score |
| CCGATTAACATCAAAATTCCCGGTGATGTTAATCGGGTCTTGATTCGCTTGACGCTGCTG | 5.96 z-score |
| CCGATTAACATCACCCGATTCCCTGATGTTAATCGGGTCTTGATTCGCTTGACGCTGCTG | 2.62 z-score |
| CCGATTAACATCACCCCCCCCCGTGATGTTAATCGGGTCTTGATTCGCTTGACGCTGCTG | 5.51 z-score |
| CCGATTAACATCAAACAAACCCCTGATGTTAATCGGGTCTTGATTCGCTTGACGCTGCTG | 3.42 z-score |
| CCGATTAACATCAAGAATTCCCATGATGTTAATCGGGTCTTGATTCGCTTGACGCTGCTG | 5.41 z-score |
| CCGATTAACATCAGGGGGCATTATGATGTTAATCGGGTCTTGATTCGCTTGACGCTGCTG | 4.06 z-score |
| CCGATTAACATCAAAAATCCCTATGATGTTAATCGGGTCTTGATTCGCTTGACGCTGCTG | 5.21 z-score |
| CCGATTAACATCAGGGGAGTAAATGATGTTAATCGGGTCTTGATTCGCTTGACGCTGCTG | 3 z-score |
| CCGATTAACATCACGTTCCCCCCTGATGTTAATCGGGTCTTGATTCGCTTGACGCTGCTG | 5.07 z-score |
| CCGATTAACATCACTGTTTTCCCTGATGTTAATCGGGTCTTGATTCGCTTGACGCTGCTG | 4.15 z-score |
| CCGATTAACATCAGAGTCCCCCCTGATGTTAATCGGGTCTTGATTCGCTTGACGCTGCTG | 5.02 z-score |
| CCGATTAACATCAGTTCCCCCCATGATGTTAATCGGGTCTTGATTCGCTTGACGCTGCTG | 4.32 z-score |
| CCGATTAACATCAGGACTACCCCTGATGTTAATCGGGTCTTGATTCGCTTGACGCTGCTG | 3.48 z-score |
| CCGATTAACATCAAAGGTCCCCCTGATGTTAATCGGGTCTTGATTCGCTTGACGCTGCTG | 4.14 z-score |
